Reference: the supplement of paper PMC13380429

Tested on: Vero E6 infected with SARS-CoV-2
Assay: inhibition of SARS-CoV-2 cytopathic effect; higher = more antiviral protection, active = above 15
Settings: 48 h

Measured: inhibition of SARS-CoV-2 cytopathic effect

C[C@@H](c1nc(-c2ccc(C#N)cc2)cs1)[C@](O)(Cn1cncn1)c1cc(F)ccc1F [isavuconazole]
inactive: 1 nM -2.38% | 8.33 nM -2.11% | 100 nM -0.9% | 833.33 nM 1.65% | 10000 nM 2.79%

COc1cccc2c1C(=O)c1c(O)c3c(c(O)c1C2=O)C[C@@](O)(C(=O)CO)C[C@@H]3O[C@H]1C[C@H](N)[C@H](O[C@@H]2CCCCO2)[C@H](C)O1 [pirarubicin]
inactive: 1 nM -1.57% | 8.33 nM -0.32% | 100 nM -0.19% | 833.33 nM -1.24% | 10000 nM -2.07%

CCOC(=O)c1ccc(-c2ccc(OC(=O)N(C)Cc3cccc(-c4ccncc4)c3)cc2)cc1
inactive: 1 nM 2.8% | 8.33 nM -0.08% | 100 nM 3.06% | 833.33 nM 4.52% | 10000 nM 4.58%

CCN(CCCc1ccccc1)CCCc1ccccc1 [alverine]
inactive: 1 nM -0.33% | 8.33 nM 1.03% | 100 nM -0.23% | 833.33 nM -0.58% | 10000 nM -0.57%

O=C(CCCCC(=O)Nc1c(I)cc(I)c(C(=O)O)c1I)Nc1c(I)cc(I)c(C(=O)O)c1I [iodipamide]
inactive: 1 nM -2.81% | 8.33 nM -3.21% | 100 nM -1.82% | 833.33 nM -3.34% | 10000 nM 0.05%

C[C@H](N/C(=N/C#N)Nc1cccc2ncccc12)c1ccccc1
inactive: 1 nM -1.75% | 8.33 nM -2.48% | 100 nM -3.44% | 833.33 nM 1.32% | 10000 nM 1.97%
